Screening results (PubChem BioAssay)
Shown are actives, neighbours in structure and some others; about 1.2% of the full set was active somewhere.
RGS7-Gao reg: human RGS7-Galphao interaction regulation | binding response (% of control), % at 10 µM | Multiplexed bead flow cytometry, RGS7-Galphao binding; actives lie on both sides | 220,000 tested, 0.35% active; in the data active means binding response below about 49% or above about 150%; inconclusive means no clear call, values can overlap the other calls; inactive means in between;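 further: fluorescent Galphao held in activated GDP-AlF4 state binding bead-coupled RGS7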
Target sequence (P09471 whole entry, looked up): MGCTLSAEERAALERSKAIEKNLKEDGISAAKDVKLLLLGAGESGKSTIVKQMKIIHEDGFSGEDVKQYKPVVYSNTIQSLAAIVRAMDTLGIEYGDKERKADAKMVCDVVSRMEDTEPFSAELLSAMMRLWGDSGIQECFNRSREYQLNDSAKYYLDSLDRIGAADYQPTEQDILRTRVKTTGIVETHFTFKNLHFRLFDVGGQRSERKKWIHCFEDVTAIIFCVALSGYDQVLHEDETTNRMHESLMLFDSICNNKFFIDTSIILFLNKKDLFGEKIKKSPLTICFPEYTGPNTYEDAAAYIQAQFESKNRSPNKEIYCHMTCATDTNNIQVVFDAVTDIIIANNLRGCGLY
RGS4-Gao reg: modulates binding of RGS4 to human Galphao. 220,000 tested, 0.33% active. binding response (% of control), % at 10 µM. Multiplexed bead flow cytometry; actives lie on both sides. P09471; in the data active means binding response below about 49% or above about 150%; inactive means in between;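 further: fluorescent Galphao activated with aluminum fluoride binding bead-coupled RGS4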
GSH bead fluor: compound fluoresces at 488/530 nm on GSH beads. GSH beads flow cytometry, compound fluorescence 488/530 nm; hits give high values. fluorescence (KMESF) at 10 µM. 190,000 tested, 0.25% active. AID 1776; in the data active means fluorescence above about 89;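 further: glutathione beads carrying GST-tagged Bcl family fusion proteins plus one bare bead set; values are compound well signal with DMSO vehicle wells as background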
Avidin bead fluor: avidin bead compound fluorescence profile. AID 1775. Avidin beads, compound fluorescence 488/530 nm, flow cytometry; hits give high values. 220,000 tested, 0.38% active. fluorescence (KMESF) at 10 µM; in the data active means fluorescence above about 47
RGS8-Gao: regulators of human RGS8-Galphao interaction; P09471; multiplexed bead flow cytometry, RGS8-Galphao binding; actives lie on both sides; response (percent of control binding), % at 10 µM; 220,000 tested, 0.34% active; AID 1423; in the data active means response below about 60% or above about 140%; inactive means in between;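 further: Galphao activated as the GDP aluminium fluoride complex binding bead-coupled RGS8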
RGS16-Gao: RGS16-Galphao interaction regulator (human); AID 1441; binding response (% of control), % at 10 µM; bead-based flow cytometry RGS16-Galphao binding, fluorescence; actives lie on both sides; 220,000 tested, 0.38% active;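 further: Galphao activated by GDP with aluminum fluoride before binding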
Target sequence (O15492 whole entry, looked up): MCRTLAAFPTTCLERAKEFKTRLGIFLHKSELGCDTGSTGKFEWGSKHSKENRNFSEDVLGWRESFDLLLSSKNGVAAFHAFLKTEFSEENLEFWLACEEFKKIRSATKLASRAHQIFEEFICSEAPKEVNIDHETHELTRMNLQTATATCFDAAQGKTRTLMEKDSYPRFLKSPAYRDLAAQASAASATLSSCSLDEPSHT
Target sequence (P09471 whole entry, looked up): as the sequence (P09471 whole entry, looked up) above
RGS4-Gao HTS: RGS4-Galphao interaction regulator (human). shares compounds with RGS16-Gao. multiplexed bead flow cytometry, RGS–Galpha-o binding. RGS4–Galpha-o binding response, % at 10 µM. 1,600 tested, 99% active. AID 1504;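 further: fluorescently labeled Galpha-o bound to GDP with aluminium fluoride binding biotinylated RGS beads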
Biotin-avidin: interferes with biotinylated probe binding to avidin beads; shares compounds with RGS16-Gao; streptavidin beads, fluorescein-biotin binding, flow cytometry; inhibition, % at 10 µM; 1,700 tested, under 10 active;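 active means inhibition above 50%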;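 further: median green fluorescence of gated singlet beads compared with DMSO control wells; 0% = DMSO wells and 100% = complete loss of bead fluorescence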
RGS8-Gao single: RGS8-Galphao interaction regulation, single point confirmation; 1,700 tested, 3% active; shares compounds with RGS16-Gao; bead-based flow cytometry RGS8-Galphao binding, fluorescence; actives lie on both sides; binding response (% of control), % at 10 µM; in the data active means binding response below about 72% or above about 130%; inactive means in between;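 further: Galphao activated as GDP AlF4 complex before binding bead RGS8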
RGS7-Gao single: RGS7-Galphao interaction regulation, single point confirmation; shares compounds with RGS16-Gao; bead-based flow cytometry RGS7-Galphao binding; actives lie on both sides; response (percent of control binding), % at 10 µM; 1,700 tested, 7.8% active; in the data active means response below about 75% or above about 130%; inactive means in between;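 further: fluorescent Galphao activated with GDP and aluminum fluoride binding bead-coupled RGS7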
RGS16-Gao single: RGS16-Galphao interaction regulation, single point confirmation. shares compounds with RGS16-Gao. bead-based flow cytometry, RGS16-Galphao binding; actives lie on both sides. response (% of control binding), % at 10 µM. 1,700 tested, 4% active; in the data active means response below about 74% or above about 130%; inactive means in between;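 further: Galphao activated as the GDP aluminium fluoride complex binding bead-coupled RGS16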
RGS4-Gao confirm: confirmation of regulators of human RGS4-Galphao interaction | shares compounds with RGS16-Gao | 1,700 tested, 4% active | RGS4-Galphao binding, multiplexed bead flow cytometry; actives lie on both sides | binding response (% of control), % at 10 µM; in the data active means binding response below about 74% or above about 130%; inactive means in between
RGS19-Gao conf: RGS19-Galphao interaction regulation, single point confirmation. bead-based flow cytometry RGS19-Galphao binding; actives lie on both sides. AID 1841. shares compounds with RGS16-Gao. 1,700 tested, 5% active. response (percent of control binding), % at 10 µM; in the data active means response below about 50% or above about 160%; inactive means in between;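 further: 100% = no compound control and 0% = blank background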
The depositor's hits bear a star; i = inactive; ? = inconclusive; . = not tested or not shown; [ ] = another dose, or the depositor's remark. Unless noted, how the calls were made is not given here.

SMILES	RGS7-Gao reg	RGS4-Gao reg	GSH bead fluor	Avidin bead fluor	RGS8-Gao	RGS16-Gao	RGS4-Gao HTS	Biotin-avidin	RGS8-Gao single	RGS7-Gao single	RGS16-Gao single	RGS4-Gao confirm	RGS19-Gao conf
COc1ccc(NC(=O)Nc2ncccc2C)cc1	103	104	12	24	106	108	.	.	.	.	.	.	.
C/C(=N\NC(=O)c1nn(C)c(C)c1Br)c1cccc(NC(=O)c2ccc(F)cc2)c1	112	114	6	5	140	253*[activator]	114*	1	101	104	101	102	93
CC(=O)C(/C=N/c1cc(-c2ccc(C)cc2)nn1-c1ccccc1)=C(\C)O	103	100	21	14	106	112	.	.	.	.	.	.	.
CN=c1scc(-c2cccs2)n1/N=C/c1ccc(O)c(O)c1O	93	90	12	4	87	83	.	.	.	.	.	.	.
CCN(CC)c1ccc(N2C(=O)/C(=C\c3cccs3)SC2=S)cc1	.	.	27	.	.	.	.	1	95	90	93	93	109
CNC(=O)c1ccsc1NC(=O)c1coc2ccccc2c1=O	-6.6*	9.9*	18	-1	12*	1.6*	.	0	100	89	99	93	78
O=C(Oc1ccc(Nc2ncnc3ccccc23)cc1)c1cccnc1	99	103	22	11	105	103	.	.	.	.	.	.	.
NC(=O)c1ccc(F)cc1	18*	24*	17	2	15*	12*	.	-1	105	111	107	110	100
CCOCC(=O)N1CCN(c2ccc([N+](=O)[O-])cc2)CC1	96	94	12	11	90	48	.	.	.	.	.	.	.
CCOc1ccc(N2CC(C(=O)Nc3ccccc3N3CCOCC3)CC2=O)cc1 (stereo unspecified)	96	100	37	4	101	101	.	.	.	.	.	.	.
CC(C)[C@H](NC(=O)c1ccc(F)cc1)C(=O)NC1=NCCS1	104	105	15	15	107	118	.	.	.	.	.	.	.
CCOc1ccc(Br)cc1-c1noc(-c2cccs2)n1	12*	21*	21	-3	8.4*	-9	.	0	99	97	96	97	100
CCOc1cccc2cc(-c3nnc(NCc4ccc5c(c4)OCO5)s3)c(=O)oc12	.	.	9	.	.	.	.	-1	105	105	120	107	167*[activator]
COc1ccc(-n2c(C)cc(-c3csc(N)n3)c2C)cc1	-0.7*	13*	8	-5	13*	0.5*	.	-2	98	100	99	100	107
COc1ccccc1N1CCN(S(=O)(=O)c2ccc3c4c(cccc24)C(=O)N3C)CC1	-3.9*	-21*	31	-3	16*	-19*	.	1	101	104	103	104	104
O=C(COC(=O)Cc1cccc(C(F)(F)F)c1)NC1CC1	12*	16*	14	0	12*	6.5*	.	0	105	104	106	105	116
COc1cccc(-n2c(C)nc3cc(C(=O)O)ccc32)c1	160*[activator]	158*[activator]	28	54*	129	.	.	-1	103	110	107	106	108
CCOc1ccc(C(=O)NCC(c2cccs2)N(C)C)cc1 (stereo unspecified)	100	100	21	10	100	107	.	.	.	.	.	.	.
Cc1onc(-c2ccccc2)c1C(=O)N/N=C/C=C/c1ccccc1	?	101	.	6	101	104	.	.	.	.	.	.	.
CCOc1ccc2ncc(C(=O)c3ccc(OC)cc3)c(N3CCN(CC)CC3)c2c1	309*[activator]	359*[activator]	129*	50*	123	284*[activator]	.	1	102	102	103	103	74
COC(=O)c1cc(C(=O)NCCC(C)C)cc([N+](=O)[O-])c1	101	99	10	10	100	101	.	.	.	.	.	.	.
Cc1cc(Nc2cc(Cl)cc(Cl)c2)nc(N)n1	?	105	.	4	103	104	.	.	.	.	.	.	.
COc1ccccc1OCCCOc1ccc(C)cc1Br	102	102	16	3	106	114	.	.	.	.	.	.	.
NC[C@@]12CCCC1C1CCC2C1 (stereo partly specified)	.	.	45	.	.	.	.	0	102	101	107	103	106
CCCCCC(=O)NC(=S)NC1C2CC3CC(C2)CC1C3 (stereo unspecified)	?	98	.	8	99	97	.	.	.	.	.	.	.
SMILES	RGS7-Gao reg	RGS4-Gao reg	GSH bead fluor	Avidin bead fluor	RGS8-Gao	RGS16-Gao	RGS4-Gao HTS	Biotin-avidin	RGS8-Gao single	RGS7-Gao single	RGS16-Gao single	RGS4-Gao confirm	RGS19-Gao conf
O=c1oc2ccccc2c(O)c1C=Nc1cccnc1	106	102	25	12	102	106	.	.	.	.	.	.	.
COc1cc(NC(=O)c2cccc(Br)c2)nc(OC)n1	101	102	10	9	103	103	.	.	.	.	.	.	.
COC(=O)c1ccccc1NC(=S)N(Cc1ccc2c(c1)OCO2)Cc1cc2cc(C)ccc2[nH]c1=O	113	107	9	12	128	264*[activator]	107*	-1	101	101	100	100	88
COc1ccc2oc3cc(C)[n+]([O-])c(-c4ccc(Cl)cc4)c3c2c1	52	41*	11	-1	78	90	.	i	105	114	112	111	107
O=C(NCCSCc1ccc(Cl)cc1Cl)c1ccc(CN2CCOCC2)cc1	-2.0*	-21*	10	-1	13*	-10*	.	1	99	100	99	99	108
CC(/C=N\Nc1nnc2c(n1)[nH]c1c(C)cccc12)=C\c1ccco1	94	86	39	5	99	89	.	.	.	.	.	.	.
COCCCNC(=O)COc1ccc(S(=O)(=O)NCc2ccccc2)cc1Cl	275*[activator]	314*[activator]	16	2	407*[activator]	i	.	-1	99	77	94	89	57
Cc1cc(C(=O)CSc2nc3ccccc3c(=O)[nH]2)c(C)n1C	8.0*	18*	24	-1	10*	11*	.	0	104	102	104	102	98
